The source of these data is PubChem BioAssay AID588323 (National Center for Advancing Translational Sciences (NCATS), 2011).

Calls of active or inactive are those of the source. Calls come from the whole dose curve; as a rule, active = well fitted curve in the direction sought with a large enough effect; inconclusive = small, poorly fitted or top-dose-only effect, or another doubt; inactive = no such curve, though single readings can be large or run the other way.

The assay is described as follows: Confirmatory Assay to Find Inhibitors of T. brucei phosphofructokinase: Cytotoxictity in MRC5. The conditions noted are these: cell viability; Potency: MRC5 cytotoxicity; series mostly up to 46.1 µM; activity change, negative = cytotoxicity: at the top concentration. An excerpt: Various species of the protozoan family Trypanosomatidae are responsible for a range of serious human diseases in tropical and subtropical areas of the world. […] Many of the disorders caused by trypanosomatids are fatal if left untreated, but most currently used drugs are inefficient and toxic.
Oxidative metabolism involving the mitochondrial tricarboxylic acid cycle and oxidative phosphorylation are repressed in these parasites, and recent RNA interference (RNAi) experiments have shown that even partial depletion of certain individual glycolytic enzymes can lead to the death of cultured parasites. One such glycolytic enzyme, phosphofructokinase (PFK), catalyzes the formation of fructose-1,6-bisphosphate (F1,6BP) and ADP from fructose-6-phosphate (F6P) and ATP, and in many metabolic circumstances makes an important contribution to the control of flux through the glycolytic pathway. As a specific glycolytic target, PFK is particularly attractive as it catalyzes the first irreversible step in glycolysis, and structural and kinetic studies have shown very substantial and essential differences from corresponding host enzymes, allowing for the discovery of parasite-selective inhibitors.
Confirmed qHTS active compounds were tested for toxicity against the MRC-5 human lung fibroblast cell lines. This line havs historically been used as representative human cells in in vitro Trypanosoma assays, and so provide a relevant surrogate for human cells in testing Tb PFK inhibitor toxicity.
NIH Chemical Genomics Center [NCGC]
NIH Molecular Libraries Probe Centers Network [MLPCN]
Assay Submitter (PI): Malcom Walkinshaw, University of Edinburg
MRC5 cells were dispensed into white solid 1536-microwell plates in 5 uL media (high glucose DMEM, 10% FBS) with a Thermo Multidrop. The plates were incubated at 37 degrees Celsius for 2 hours, and subsequently treated with compounds using the Kalypsys pin tool, delivering 23 nL of test compounds to each well. The plates were then incubated for an additional 72 hours at 37 degrees Celsius. Cytotoxicity was assessed by adding 2.5 uL of Cell-Titer Glo (Promega, Madison, WI) via Multidrop, incubating at room temperature for 10 min and reading luminescence on the Perkin Elmer ViewLux using a 1 second exposure and 1x binning. DMSO-treated cells were included as negative control, while media-only wells were used as a positive control equivalent to 100% cell toxicity for the sake of data normalization.
In the case of `O=C(Cc1ccc(Cl)c(Cl)c1)Nc1ccc(S(=O)(=O)Nc2ccn[nH]2)cc1`, the “activity change, negative = cytotoxicity” value is -18% (inactive). Still for that read-out and setting: the result for `Cc1cc(NS(=O)(=O)c2ccc(NC(=O)CCc3ccc(Cl)c(Cl)c3)cc2)no1` reads 0.751% (inactive). The same measure, in the same setting: the result for `Cc1cc(NS(=O)(=O)c2ccc(NC(=O)Cc3ccc(Cl)c(Cl)c3)cc2)on1` reads -19.8% (inactive). On the same count and under the same terms, next, `O=C(Cc1ccc(Cl)c(Cl)c1)Nc1ccc(S(=O)(=O)Nc2ccon2)cc1`: -9.57% (inactive); `O=C(Cc1ccc(Cl)c(Cl)c1)Nc1ccc(S(=O)(=O)Nc2cccc(C(=O)O)c2)cc1`: 0.992% (inactive); `Cc1cc(NS(=O)(=O)c2ccc(NS(=O)(=O)Cc3ccc(Cl)c(Cl)c3)cc2)no1`: 2.37% (inactive). As for `O=C(Cc1ccc(Cl)c(Cl)c1)Nc1ccc(S(=O)(=O)Nc2cccc(O)c2)cc1`, the “activity change, negative = cytotoxicity” value is -10.7% (inactive). Still for that read-out and setting: next, `O=C(Cc1ccc(Cl)c(Cl)c1)Nc1ccc(S(=O)(=O)Nc2ccccc2)cc1`: -16.9% (inactive). Still for that read-out and setting: the result for `Cc1cc(NS(=O)(=O)c2ccc(NC(=O)Cc3ccc(Cl)c(Cl)c3)cc2)no1` reads -32.7% (inactive); that for `CCOC(=O)c1cccc(NS(=O)(=O)c2ccc(NC(=O)Cc3ccc(Cl)c(Cl)c3)cc2)c1`, 2.49% (inactive); that for `Cc1cc(NS(=O)(=O)c2ccc(NC(=O)Cc3ccc(Cl)c(Cl)c3)cc2)n(C)n1`, -1.38% (inactive).

As to `COc1ccc(CC(=O)Nc2ccc(S(=O)(=O)Nc3cc(C)on3)cc2)cc1C`, the “activity change, negative = cytotoxicity” value is -11.7% (inactive). Same read-out and setting: next, `Cc1cc(NS(=O)(=O)c2ccc(NC(=O)Cc3ccc(Cl)cc3Cl)cc2)no1`: -0.204% (inactive); `Cc1cc(NC(=O)c2ccc(NC(=O)Cc3ccc(Cl)c(Cl)c3)cc2)no1`: -3.03% (inactive); `Cc1cc(NS(=O)(=O)c2ccc(NC(=O)Cc3ccc(Cl)c(C(F)(F)F)c3)cc2)no1`: -18.9% (inactive). The same measure, in the same setting: the result for `Cc1cc(NS(=O)(=O)c2ccc(C(=O)NCc3ccc(Cl)c(Cl)c3)cc2)no1` reads 9.63% (inactive); that for `O=C(Cc1ccc(Cl)c(Cl)c1)Nc1ccc(S(=O)(=O)Nc2cncnc2)cc1`, -26.7% (inactive). The same measure, in the same setting: the result for `Cc1cc(NS(=O)(=O)c2ccc(NC(=O)Cc3ccc4ccccc4c3)cc2)no1` reads -14% (inactive); that for `Cc1cc(NS(=O)(=O)c2ccc(NC(=O)Cc3ccc(Cl)c(F)c3)cc2)no1`, -4.95% (inactive).

Turning to `Cc1cc(NS(=O)(=O)c2ccc(NC(=O)Cc3cccc(Cl)c3)cc2)no1`, the “activity change, negative = cytotoxicity” value is 4.81% (inactive). On the same count and under the same terms, next, `Cc1cc(NS(=O)(=O)c2ccc(NC(=O)Cc3ccccc3)cc2)no1`: -5.92% (inactive); `Cc1cc(NS(=O)(=O)CCNC(=O)Cc2ccc(Cl)c(Cl)c2)no1`: 2.79% (inactive); `Cc1cc(N[S+](=O)([O-])c2ccc3cc(NC(=O)Cc4ccc(Cl)c(Cl)c4)ccc3c2)no1`: -4.84% (inactive).

As for `Cc1cc(N(C)S(=O)(=O)c2ccc(NC(=O)Cc3ccc(Cl)c(Cl)c3)cc2)no1`, the Potency is 31.5 µM (active).

As for `Cc1cc(NS(=O)(=O)Cc2ccc(NC(=O)Cc3ccc(Cl)c(Cl)c3)cc2)no1`, the “activity change, negative = cytotoxicity” value is -0.53% (inactive). Take `Cc1cc(NS(=O)(=O)c2ccc(NC(=O)c3ccc(Cl)c(Cl)c3)cc2)no1`: the “activity change, negative = cytotoxicity” value was -2.31% (inactive). Same read-out and setting: the result for `Cc1cc(NS(=O)(=O)c2ccc(NC(=O)Cc3ccc(Cl)cc3)cc2)no1` reads -2.34% (inactive); that for `Cc1cc(NS(=O)(=O)c2ccc(NC(=O)Cc3ccc(C)c(F)c3)cc2)no1`, 0.152% (inactive); that for `Cc1cc(NC(=O)c2csc(NC(=O)Cc3ccc(Cl)c(Cl)c3)n2)no1`, -17.8% (inactive).

In the case of `Cc1cc(NS(=O)(=O)c2ccc(NC(=O)C(C)(C)c3ccc(Cl)c(Cl)c3)cc2)no1`, the “activity change, negative = cytotoxicity” value was 1.51% (inactive).

As to `Cc1cc(NS(=O)(=O)c2ccc(NCCc3ccc(Cl)c(Cl)c3)cc2)no1`, the “activity change, negative = cytotoxicity” value is 4.6% (inactive).

In the case of `O=C(Cc1ccc(Cl)c(Cl)c1)Nc1ccc(S(=O)(=O)Nc2ccc(C(=O)O)cc2)cc1`, the “activity change, negative = cytotoxicity” value is -7.09% (inactive). Regarding `Cc1cc(N[S+](=O)([O-])c2ccc(NC(=O)Cc3ccc(Cl)nc3)cc2)no1`, the “activity change, negative = cytotoxicity” value was -2.33% (inactive). On the same count and under the same terms, next, `O=C(Cc1ccc(Cl)c(Cl)c1)Nc1ccc(S(=O)(=O)O)cc1`: 0.694% (inactive); `Cc1cc(NS(=O)(=O)c2ccc(N(C)C(=O)Cc3ccc(Cl)c(Cl)c3)cc2)no1`: -5.01% (inactive).

On to `COc1ccc(CC(=O)Nc2ccc(S(=O)(=O)Nc3cc(C)on3)cc2)cc1OC`, for which the “activity change, negative = cytotoxicity” value was 1.47% (inactive).

For the molecule `Cc1cc(NS(=O)(=O)C2CCN(C(=O)Cc3ccc(Cl)c(Cl)c3)CC2)no1`, the “activity change, negative = cytotoxicity” value was 0.791% (inactive). With `Cc1cc(NS(=O)(=O)c2cccc(NC(=O)Cc3ccc(Cl)c(Cl)c3)c2)no1`, the “activity change, negative = cytotoxicity” value is -9.42% (inactive). For the molecule `Cc1cc(NS(=O)(=O)c2ccc(NC(=O)Cc3ccc(C)c(C)c3)cc2)no1`, the “activity change, negative = cytotoxicity” value was -2.52% (inactive).
